Columns and labels:
Assay type in all cases: functional
[1] = target: Solute carrier family 2, facilitated glucose transporter member 1 (Homo sapiens) (UniProt P11166); assay: ST_JUDE_LEISH: Cytotoxicity at 2uM final concentration against transgenic Leishmania Mexicana promastigotes LmGLUT1 that are glucose transport deficient and complemented with the human glucose transporter GLUT1. Activity is measured by DNA content using SYBR green in vitro
[2] = target: Hexose transporter 1 (Plasmodium falciparum) (UniProt O97467); assay: ST_JUDE_LEISH: Cytotoxicity at 2uM final concentration against transgenic Leishmania Mexicana promastigotes LmPfHT that are glucose transport deficient and complemented with the Plasmodium falciparum hexose transporter. Activity is measured by DNA content using SYBR green in vitro
[3] = target: Glucose transporter (Leishmania mexicana) (UniProt O61059); assay: ST_JUDE_LEISH: Cytotoxicity at 2uM final concentration against transgenic Leishmania Mexicana promastigotes LmGT2 that are glucose transport deficient and complemented with the L. Mexicana glucose transporter 2. Activity is measured by DNA content using SYBR green in vitro

Solute carrier family 2, facilitated glucose transporter member 1 (Homo sapiens), sequence (P11166 whole entry): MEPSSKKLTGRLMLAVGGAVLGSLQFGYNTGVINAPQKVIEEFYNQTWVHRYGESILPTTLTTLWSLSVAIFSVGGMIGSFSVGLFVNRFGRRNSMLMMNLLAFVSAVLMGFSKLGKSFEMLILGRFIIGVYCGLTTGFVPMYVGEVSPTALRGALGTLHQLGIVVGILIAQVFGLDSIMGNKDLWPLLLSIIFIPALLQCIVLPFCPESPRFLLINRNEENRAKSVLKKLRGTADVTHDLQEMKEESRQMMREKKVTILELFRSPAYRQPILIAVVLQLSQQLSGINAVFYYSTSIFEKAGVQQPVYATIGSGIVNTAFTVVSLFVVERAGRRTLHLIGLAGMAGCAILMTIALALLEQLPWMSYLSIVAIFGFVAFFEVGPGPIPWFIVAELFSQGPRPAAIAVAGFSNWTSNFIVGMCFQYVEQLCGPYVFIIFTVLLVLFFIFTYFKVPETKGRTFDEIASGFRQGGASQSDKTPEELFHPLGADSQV

SMILES	inhibition [1]	inhibition [2]	inhibition [3]
CC(C)(C)c1cc(C(=O)N2CCN(c3ccc(C(F)(F)F)cn3)CC2)n(Cc2ccc(F)cc2)n1	-1.9%	-3.19%	-1.88%
Cc1cc(OCCCN2CCC(NS(=O)(=O)c3ccc(Cl)c(Cl)c3)CC2)c2ccccc2n1	4.28%	4.69%	4.76%
CCCNCc1ccc(-c2ccc(CN(CCOC)C(=O)c3cscn3)cc2)nc1	1.92%	1.83%	2.19%
O=C(Nc1ccc(Cl)cc1)Nc1ccc(-c2cccc(-c3nc4ccccc4[nH]3)c2)cc1	1.48%	2.71%	-1.97%
COc1ccc(NC(=O)CCNc2cc(C)nc(NCc3cccc(C)c3)n2)cc1	-0.09%	0.43%	-1.14%
CCOc1cc(C(=O)NC2CCN(Cc3ccccc3)C2)ccc1-c1nc2cc(Cl)ccc2[nH]1 (centres undefined)	6.92%	3.47%	6.92%
CC(CN1CCN(CC(c2ccc(F)cc2)N2CCN(C)CC2)CC1)C(=O)c1ccc(O)cc1 (centres undefined)	2.71%	2.35%	2.04%
Oc1ccc(-c2ccccc2)cc1CN1CCCCC1	4.4%	5.51%	-0.56%
Cc1cc(NC(=O)Nc2ccc3nccc(N4CCN(C)CC4)c3c2)ccc1Br	-0.1%	1.48%	1.15%
CCn1ccc2c3c(N)nc(N)nc3ccc21	1.21%	2.13%	-1.34%
O=C(O)c1ccc2nc(-c3ccccn3)c(-c3ccccn3)nc2c1	-0.91%	-3.35%	-0.14%
O=c1[nH]c2ccc(Nc3nccc(NCCc4ccccc4)n3)cc2[nH]1	1.91%	4.94%	5.12%
FC(F)(F)c1cccc(Nc2nc(-n3ccnc3)nc(-n3ccnc3)n2)c1	1.93%	0.62%	1.05%

From ChEMBL document CHEMBL3433997, “St. Jude Leishmania screening dataset” (2016)
